Screen size: about 110,000 compounds; about 1,400 (1.3%) were called active.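 Rule for the calls: active = Z score or B-score, a plate-position-corrected score, falls beyond the plate's 99.7% confidence bounds, in either direction; inactive = both scores lie inside the 99.7% bounds.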 The entries come from a sample that favours actives as a whole.
Target: Sodium-dependent dopamine transporter (Homo sapiens) (UniProt Q01959)
Experiment: modulators of human DAT uptake with cocaine – cell-based, LLC-PK1 hDAT, [14C]-dopamine uptake, MLSMR, cocaine antagonist project, primary screen (AID 449768);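 note: scored against the spread of the other compound wells on the same plate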
Details: LLC-PK1 hDAT cells, [14C]-dopamine uptake with cocaine IC80; at 10 µM; actives deviate in either direction

Sequence of Sodium-dependent dopamine transporter (Homo sapiens) (Q01959 whole entry, looked up): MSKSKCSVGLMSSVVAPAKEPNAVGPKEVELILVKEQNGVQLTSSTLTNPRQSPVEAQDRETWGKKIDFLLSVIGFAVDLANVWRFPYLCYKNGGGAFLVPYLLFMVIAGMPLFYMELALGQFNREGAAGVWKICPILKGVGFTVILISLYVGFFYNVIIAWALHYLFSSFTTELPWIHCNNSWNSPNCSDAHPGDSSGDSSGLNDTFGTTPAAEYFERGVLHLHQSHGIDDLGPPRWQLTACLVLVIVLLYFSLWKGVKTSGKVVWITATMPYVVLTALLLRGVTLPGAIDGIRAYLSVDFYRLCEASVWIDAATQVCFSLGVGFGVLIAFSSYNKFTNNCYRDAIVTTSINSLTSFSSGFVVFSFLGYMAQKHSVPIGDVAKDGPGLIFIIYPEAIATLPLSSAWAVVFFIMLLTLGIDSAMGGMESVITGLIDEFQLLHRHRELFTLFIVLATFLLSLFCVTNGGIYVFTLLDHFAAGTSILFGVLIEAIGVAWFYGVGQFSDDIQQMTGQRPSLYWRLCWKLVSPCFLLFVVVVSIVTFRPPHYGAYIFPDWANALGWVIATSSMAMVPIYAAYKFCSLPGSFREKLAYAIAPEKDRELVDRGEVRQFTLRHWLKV

B-score, inactive:
CCO[C@@H]1OC(C(=O)NC2CC2)=C[C@H](C)[C@H]1CCCO 0.173, CC(=O)Nc1ccc(NC(=O)c2sc3nc4c(c(-c5ccc(C)cc5)c3c2N)CCC4)cc1 -0.372, O=C(COc1ccccc1)NCc1ccc2c(c1)OCO2 -0.475, C=CCSc1nnc2c(n1)-c1cccc3cccc-2c13 0.0257, Cc1ccc(C(=O)N/N=C/c2sc(=O)n(Cc3cccc(C(=O)O)c3)c2Cl)cc1 0.653, CS(=O)(=O)c1ccc2nc(NC(=O)C3CCCCC3)sc2c1 2.38, OCC[C@H]1C[C@H](O)[C@@H](O)[C@]2(CCCCO2)O1 -1.31, CCCCN1C(N)=NC[C@@H]1Cc1ccccc1 -0.466, CCO[C@@H]1OC(C(N)=O)=C[C@H](c2ccc(Br)cc2)[C@H]1CCCO -0.185, NC(=O)c1sc2nc3c(c(-c4ccccc4)c2c1N)CCC3 0.0164, C#Cc1ccc([C@@H]2C=C(C(=O)O)O[C@H](OCCCCO)C2)cc1 -0.622, CCCOc1ccc(C2C(C(=O)c3ccc(C)o3)=C(O)C(=O)N2CCCn2ccnc2)cc1 (stereo not drawn) 0.735, NC(=O)C1=C[C@@H](c2csc3ccccc23)C[C@@H](OCc2ccc(CO)cc2)O1 0.21, NC(=O)[C@H]1CC2(CC(c3cccc(NC(=O)[C@H]4CCC(=O)N4)c3)=NO2)CN1C(=O)c1ccccc1C(=O)c1ccccc1 (stereo partly drawn) -0.797, Cc1ccc(C(=O)Nc2ccccc2C(=O)NC2CCCCC2)cc1S(=O)(=O)N1CCOCC1 -0.00206, COc1cccc(N2C(=O)C3CCCN3C2c2ccc(F)cc2)c1 (stereo not drawn) -0.103, COC(=O)C1=C(N)Oc2cc(C)oc(=O)c2C1c1cccnc1 (stereo not drawn) 0.0204, C#CCOCCOCCOCCNc1nc(N2CCN(C(=O)[C@H](CCC(=O)O)n3cc(C(N)CO)nn3)CC2)nc(N2CCN(C(=O)[C@H](CCCCN)n3cc(C(N)CC(C)C)nn3)CC2)n1 (stereo partly drawn) -0.496, COC(=O)CCCC1=CC2=CC(=O)C(C)(OC(=O)c3cccs3)C(=O)C2=CN1c1cccc(C#N)c1 (stereo not drawn) -2.03, CC(Sc1nc2c([nH]c3ccccc32)c(=O)n1C)c1ccccc1 (stereo not drawn) 0.73, NC1=NC[C@@H](Cc2ccc(O)cc2)N1CC1CCCCC1 0.203, COc1ccc2c(c1)CCNC2Cc1ccc(OC)c(O)c1 (stereo not drawn) -0.654, CCOC(=O)c1cc2ccccc2nc1C 0.593, COc1ccc(CCNC(=O)CCCCn2c(=O)[nH]c3ccccc3c2=O)cc1OC 0.579, CC(=O)Nc1ccc(NC(=O)CSCc2cnn(-c3ccccc3)c2-n2cccc2)cc1 0.28, CCOC(=O)N1CCN(C(=O)c2ccc3c(c2)N(Cc2ccc(C)cc2)CCS3)CC1 0.333, Cc1ccc(S(=O)(=O)N2CCC(C(=O)NCC3CCCO3)CC2)cc1 (stereo not drawn) -0.801, CC(NC(=O)Nc1ccccc1)C(c1cccs1)N1CCN(c2ccccc2)CC1 (stereo not drawn) -0.314, CCCCN1C(=S)NC[C@@H]1C(C)CC (stereo partly drawn) -0.761, N#CCc1c(C#N)c(N)nc(N2CCCC2)c1C#N -0.528, C=C1CCN([C@@H](Cc2ccccc2)C(=O)N2CCOCC2)S(=O)(=O)c2ccccc21 -0.0232, Cn1c(=O)cc(OCCCC(=O)N2CCN(Cc3ccc4c(c3)OCO4)CC2)c2ccccc21 -0.011, CC1=C(N2CCN(c3ncccn3)CC2)CCC1=O 0.343, CC(N)C12CC3CC(CC(O)(C3)C1)C2 (stereo not drawn) -0.549, O=C(Nc1cccc(-c2nc3ncccc3o2)c1)c1ccco1 0.346, COC(=O)[C@H](Cc1ccccc1)NC(=O)Nc1ccc(S(N)(=O)=O)cc1 0.0225, COC(=O)C(C)n1cnc2c(nnn2-c2cccc(Cl)c2)c1=O (stereo not drawn) -0.668, Cc1cccc(Nc2nc(NCCO)nc(N3CCCC3)n2)c1 1.01, CCO[C@H]1OC(C(=O)Nc2ccccc2)=C[C@@H](C2CC2)[C@@H]1CCCO -0.987, Cc1ccc(-c2cc(=O)c3ccc(F)cc3[nH]2)cc1 0.343, Cc1ccc(/C=N/NC(=O)c2sccc2OCc2ccc(F)cc2)cc1 -0.168, CC1(c2nnc(-c3ccncc3)o2)CC(c2cccnc2)=NO1 (stereo not drawn) -0.313, C#CCOCCOCCOCCNc1nc(N2CCN(C(=O)C([C@@H](C)CC)n3cc(C(N)COC(=O)C(F)(F)F)nn3)CC2)nc(N2CCN(C(=O)[C@H](Cc3ccc(O)cc3)n3cc(C(N)[C@H](C)CC)nn3)CC2)n1 (stereo partly drawn) -0.939, COC(C/C=C/C(=O)[C@@H](C)OCc1ccccc1)OC 0.0548, CC(=O)Oc1ccc(C(=O)Nc2nccs2)cc1 -1.53, Cc1ccc(/C=N/NC(=O)C2=NNC(c3ccccc3)(c3ccccc3)C2)c(O)c1 -0.164, CCOC(=O)/C=C/CN(C(=O)OC(C)(C)C)S(=O)(=O)N1CC=CC1 -1.8e-05, C#CCOCCOCCOCCNc1nc(N2CCN(C(=O)[C@H](Cc3ccc(O)cc3)n3cc(C(N)CC(C)C)nn3)CC2)nc(N2CCN(C(=O)[C@H](CCC(=O)O)n3cc(C(N)[C@H](C)CC)nn3)CC2)n1 (stereo partly drawn) -0.0315, COc1cc(C2C(C(=O)c3ccc(C)o3)=C(O)C(=O)N2Cc2cccnc2)ccc1O (stereo not drawn) -0.83, CCOC(=O)CNC(=O)CSc1nnc(-c2cccc(OC)c2)n1CC 0.102, CCCn1c(SCC(=O)Nc2cccc(C(=O)OCC)c2)nnc1-c1ccoc1C -0.483, Cc1ccc(Cn2nnc3c(=O)n(CC(=O)N4CCCCC4)cnc32)cc1 0.247, CC(C)(C)n1nc(Cc2cccc3ccccc23)c(C#N)c1N -0.00603, Cc1ccc(-c2noc(-c3ccccc3C(=O)NCC3CCCO3)n2)cc1 (stereo not drawn) -0.191, NC(=O)CC[C@@H]1NC(=O)[C@H](CO)NC(=O)c2cc([N+](=O)[O-])cc(I)c2NCC[C@@H](C(N)=O)NC1=O -0.848, C1=C(CCNc2ncnc3c2cnn3-c2ccccc2)CCCC1 1.22, O=S(=O)(c1cccc(S(=O)(=O)N2CCC(n3nnc4ccccc43)CC2)c1)N1CCCCC1 0.575, C[C@@H](C(=O)N1CCNCC1)n1cc(CCC(=O)O)nn1 -0.0383, Nc1nonc1-c1nc2ccccc2n1CCC(=O)O 0.142, CCCNC(=O)Nc1ccccc1C(=O)Nc1ccc(OC)cc1 1.39, CCOC(=O)c1c(NC(=O)C(C)Sc2c[nH]c3ccccc23)sc2c1CCC2 (stereo not drawn) -0.485, O=C1CC2(CCCC2)Oc2ccc(Cl)cc21 0.175, Cc1nc(SCC(=O)N2CCc3ccccc3C2)c2c(C)c(C)sc2n1 2.48, COC(C[C@@H](O)C[C@H](O)[C@H](C)OCc1ccccc1)OC 0.0993, COc1ccc(CN2[C@@H](CC(=O)O)c3cc(F)ccc3S2(=O)=O)cc1 1.13, CC(=O)Nc1cc(C(=O)O)ccc1S(=O)(=O)c1ccc(Cl)cc1 -0.803, CCOC(=O)c1ccccc1NC(=O)c1c(N)n(C)c(=O)[nH]c1=O -0.18

B-score, active:
O=C(Nc1nc2ccc(S(=O)(=O)N3CCCC3)cc2s1)C1CCCO1 (stereo not drawn) 2.39, CCOc1cc(-c2noc(CCC(=O)N3CCOCC3)n2)ccc1OC 2.65, CCCCOC(=O)Nc1nccs1 16.3, Cc1ccc(Cc2c(C)nc3nc(SCC(=O)NCCN4CCOCC4)nn3c2C)cc1 2.86, CC(C)C[C@H](CO)Nc1nc(N(C)c2cccc(Cl)c2)c2ncn(C(C)C)c2n1 2.72, Cc1nnc(NC(=O)CCCOc2ccccc2)s1 -9.48, C[C@]1(C(=O)NCCc2c[nH]c3ccccc23)C=C[C@@H](Cc2ccccc2)N1C(=O)c1ccccc1 2.48, COc1ccc(-c2[nH]nc(-c3ccccc3)c2-c2nc3ccccc3[nH]2)cc1 -7.37, O=C(NC(Nc1nc2ccc([N+](=O)[O-])cc2s1)(C(F)(F)F)C(F)(F)F)c1ccccc1 -6.22, Cc1ccc(S(=O)(=O)Oc2ccc(/C=N/NC(=O)c3c(Cl)cnn3C)cc2)cc1 -7.83, Cc1ccc(/C=N/NC(=O)C(NC(=O)c2ccccc2)c2n[nH]c(=O)c3ccccc23)cc1 (stereo not drawn) 5.41, CCS(=O)(=O)Nc1cc(C(=O)OC)ccc1C(=O)OC 6.13, O=C(CC(O)(C(F)(F)F)C(F)(F)F)Nc1ccc(Cl)c(Cl)c1 -6.33, CCC1SC2=NCCN2C1(O)c1ccc(Cl)cc1 (stereo not drawn) -5.92, O=C(Cc1cccc2ccccc12)Nc1ccc2oc(-c3ccccc3)nc2c1 -7.38, O=C(CCNS(=O)(=O)c1ccccc1C(F)(F)F)NCc1ccc2c(c1)OCO2 -3.26
